HCV inh = qHTS Assay for Inhibitors of Hepatitis C Virus (HCV). Huh7.5.1 HCVcc-Cre infection, luciferase reporter, 44 h. Potency, µM (series often up to 41.8 µM), inactives show top-dose activity change, negative = inhibition, actives largely listed as inhibitors. 340,000 tested, 3.4% active; active means well fitted inhibition curve with a large enough effect; inconclusive means small, poorly fitted or top-dose-only effect, or another doubt; inactive means no such curve, though single readings can be large or run the other way; further: potency means the concentration at half of the fitted maximal effect
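Infectious HCVcc-Cre (~0.5 moi) was added to cells just after compound, with cells seeded 4 h earlier at 1,000 per well. Luciferase activity after 44 h culture reported infection; substrate was incubated 15 min at room temperature before reading.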
MARV entry inh = qHTS for inhibitors of binding or entry into cells for Marburg Virus. Potency, µM (top dose mostly 37.8 µM), without a hit: at the top dose activity change, negative = inhibition, actives largely listed as inhibitors. 300,000 tested, 1.8% active. Marburg virus pseudotyped entry inhibition, cell reporter. AID 540276, 2011; calls by dose curve; tested in HEK293 cells; further: potency means the concentration at half of the fitted maximal effect
VACV Venus inh = qHTS for Stage-Specific Inhibitors of Vaccinia Orthopoxvirus: Venus Reporter Primary qHTS; Vaccinia virus Venus reporter expression, fluorescence; Potency, µM (doses to about 36.5 µM), without a hit: top-dose activity change, negative = inhibition, actives largely listed as inhibitors; 330,000 tested, 0.46% active; calls by dose curve; tested in A549 cells; further: potency means the concentration at half of the fitted maximal effect; nearly all actives have a fitted effect of over 30% in size
HCMV antiviral = qHTS Assay for inhibitors of the human cytomegalovirus (HCMV). 410,000 tested, 4.5% active. activity change, negative = inhibition, % at 57.5 µM. AID 1259415, 2018. HFF cells, HCMV-luciferase reporter, 72 h; stronger effect = lower value; in the data active means activity change below about -60%; inconclusive means no clear call, values can overlap the other calls; inactive means above about -39%
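Compounds were evaluated in HFFs infected with an HCMV luciferase reporter virus (MOI 1 PFU/cell). Luciferase in lysates collected 72 h post infection served as the replication measure.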
VACV mCherry inh = qHTS for Stage-Specific Inhibitors of Vaccinia Orthopoxvirus: mCherry Reporter Primary qHTS | Vaccinia virus mCherry reporter infection, fluorescence | Potency, µM (titrated, usually from 36.5 µM), without a hit: at the top dose activity change, negative = inhibition, usual class: inhibitors | 310,000 tested, 0.63% active | AID 720579, 2013; calls by dose curve; tested in A549 cells; further: potency means the concentration at half of the fitted maximal effect; nearly all actives have a fitted effect of over 35% in size
LASV entry inh = qHTS for Inhibitors of binding or entry into cells for Lassa Virus; Lassa virus pseudotype entry inhibition, cell reporter; Potency, µM (titrated, usually from 37.9 µM), for inactives: at the top dose activity change, negative = inhibition, actives largely listed as inhibitors; 300,000 tested, 1.2% active; calls by dose curve; tested in HEK293 cells; further: potency means the concentration at half of the fitted maximal effect; nearly all actives have a fitted effect of over 50% in size
* hit, by the source's call; [ ] = remark or other dose. Sampled rows, rich in hits. Any-hit rate of the full collection: about 7.8%. On the % scale 0 is the no-effect control and ±100 the full control effect.

What do the screens show for `CCC1=C(OC(=O)N(CC)CC)N2C(=O)OC(=NCc3ccccc3)[C@]2(C)[C@H]2C1=CC[C@H]1C(=O)N(CC(=O)OC)C(=O)[C@H]12`?
HCV inh: 4.0%; VACV Venus inh: -12.2%; HCMV antiviral: -61.9*; VACV mCherry inh: -27.4%

Results for COC1=C(OC)C(=O)C(CCCCCCCCCCO)=C(C)C1=O ?
HCMV antiviral: -18.3

Results for CC12C=C(/C=C/CCc3ccco3)C(C)(C1)C(CCc1ccco1)CC2=O (stereo not drawn) ?
MARV entry inh: -5.8%[14.2 µM]

How did Cc1cc(NC(=O)CSc2ccccc2)no1 do in these assays?
HCV inh: 9.1%; MARV entry inh: inconclusive; VACV Venus inh: inconclusive; HCMV antiviral: -102.1*; VACV mCherry inh: inactive; LASV entry inh: 16.2%

How did NC(=O)C1(N2CCCCC2)CCN(C(=O)Nc2ccc(Cl)c(Cl)c2)CC1 do in these assays?
MARV entry inh: 1.2%[46.1 µM]; VACV Venus inh: -7.5%; HCMV antiviral: 139.0; VACV mCherry inh: -12.9%; LASV entry inh: 6.8%[46.1 µM]

What do the screens show for `O=C(c1ccccc1)c1cc([N+](=O)[O-])ccc1N1CCOCC1`?
HCV inh: -8.2%; MARV entry inh: inconclusive; VACV Venus inh: inconclusive; HCMV antiviral: inconclusive; VACV mCherry inh: inconclusive; LASV entry inh: -21.2%

Results for COc1cccc(-c2cc(N3CCN(C(=O)c4ccoc4)CC3)n3nc(-c4cccc(Cl)c4)cc3n2)c1 ?
VACV Venus inh: inconclusive; HCMV antiviral: -93.7*; VACV mCherry inh: -25.6%

What do the screens show for `O=C(CNC(=O)c1ccccc1Cl)N/N=C/c1ccc([N+](=O)[O-])s1`?
HCV inh: 12.6µM*; MARV entry inh: inconclusive; VACV Venus inh: inconclusive; HCMV antiviral: -92.8*; VACV mCherry inh: inconclusive; LASV entry inh: inconclusive

Results for CCOc1ccccc1N1C(=O)NC(=O)/C(=C/c2ccc3c4c(cccc24)CC3)C1=O ?
HCV inh: 16.2%; MARV entry inh: 1.8%; VACV Venus inh: -11.3%; HCMV antiviral: 48.9; LASV entry inh: -8.3%

Results for Cc1cc(Nc2ccccc2C)nc(-n2nc(C)cc2C)n1 ?
VACV Venus inh: -6.3%[7.34 µM]; HCMV antiviral: -68.6*; VACV mCherry inh: -6.3%[7.34 µM]; LASV entry inh: inconclusive

Results for COc1ccccc1NC(=O)C1CCCN(c2nnc(C)c3c(C)n(-c4ccccc4)nc23)C1 (stereo not drawn) ?
VACV Venus inh: -23.7%; HCMV antiviral: -30.7; VACV mCherry inh: -21.0%; LASV entry inh: 0.7%[46.1 µM]

Results for CC(C)Oc1ccc(C(=O)NC2CCN(Cc3ccccc3)CC2)cc1 ?
HCV inh: inconclusive; MARV entry inh: inconclusive; VACV Venus inh: -17.9%; HCMV antiviral: inconclusive; VACV mCherry inh: -8.9%; LASV entry inh: -2.1%[46.1 µM]

Results for Brc1ccc(-c2ccc(/C=N/Nc3nc(N4CCOCC4)nc(N4CCOCC4)n3)o2)cc1 ?
HCV inh: inconclusive; MARV entry inh: 3.98µM*; VACV Venus inh: -3.7%; HCMV antiviral: inconclusive; VACV mCherry inh: inactive; LASV entry inh: -11.6%[46.1 µM]

Results for Cc1cc(C)n(CCC(=O)N/N=C/c2ccc(O)cc2)n1 ?
HCV inh: 32.7%; MARV entry inh: 22.4%; VACV Venus inh: -4.2%; HCMV antiviral: 18.8; VACV mCherry inh: -10.3%; LASV entry inh: -11.2%

How did Cc1cccc(Nc2nc(N)nc(CCl)n2)c1 do in these assays?
HCV inh: 3.16µM*; MARV entry inh: inconclusive; VACV Venus inh: inconclusive; HCMV antiviral: -103.7*; VACV mCherry inh: inconclusive; LASV entry inh: inconclusive

How did O=C(/C=C/c1ccccc1)CC(O)(c1ccccc1)C(F)(F)F (stereo not drawn) do in these assays?
HCV inh: inconclusive; MARV entry inh: inconclusive; VACV Venus inh: -16.2%; HCMV antiviral: -102.4*; VACV mCherry inh: -2.2%; LASV entry inh: inconclusive

Results for N#Cc1ccc(S(=O)(=O)N[C@H]2CC[C@@]34CCCN3C(=O)CCC[C@H]4[C@H]2Cc2ccccc2)cc1 ?
HCMV antiviral: -34.7
